Assay outcomes deposited in PubChem by Broad Institute.
C diff HTS: C. difficile growth inhibitors, primary screen, HTS | Clostridium difficile clinical isolate growth, OD600, 24 h; active compounds read low | growth activity, negative = inhibition, % at 16 µg/mL (by protocol) | 86,000 tested, 0.25% active | AID 1259249, 2017;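 active means mean growth activity at or below -80% and every replicate also at or below -80%; inconclusive means mean at or below -80% but some replicate above -80%; inactive means mean growth activity above -80%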;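 further: 0% = DMSO wells and -100% = levofloxacin 16 µg/mL wells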
T cruzi growth-1: T. cruzi intracellular proliferation inhibitors, primary screen, cell-based, beta-gal Tulahuen parasites, NIH3T3 host, luminescence; 77,000 tested, 5.9% active; T. cruzi beta-gal in NIH3T3, GalScreen luminescence, 90 h; inhibition, % at 8.34 µM;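 active means mean inhibition above about 93%, with at least 55% of replicates each passing it, limit read from the data, passing the limit was not always enough; inconclusive means only one of those two conditions holds; inactive means neither condition holds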
Pf Dd2 inh: P. falciparum Dd2 growth inhibitors, primary screen, SYBR Green fluorescence, single dose replicates; 72 h; active compounds read low; activity change, % at 10 µM; 94,000 tested, 2.3% active; in the data active means activity change below about -80%; inconclusive means no clear call, values can overlap the other calls
T cruzi growth-2: T. cruzi intracellular proliferation inhibitors, confirmation, cell-based, NIH3T3 host, beta-gal parasite, luminescence, cherry-pick; shares compounds with T cruzi growth-1; T. cruzi beta-gal in NIH3T3, GalScreen luminescence, 90 h; inhibition, % at 8.35 µM; 5,600 tested, 72% active; AID 651739, 2012;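 active means mean replicate inhibition above about 95% and at least 55% of replicates individually reaching it, limit read from the data; inconclusive means only one of the two criteria is met; inactive means neither criterion is met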
T cruzi growth-3: inhibitors of intracellular T. cruzi replication, confirmation, NIH3T3 host cells, beta-gal parasites, cherry-pick, set 2; shares compounds with T cruzi growth-1; T. cruzi beta-gal in NIH3T3, GalScreen luminescence, 90 h; inhibition, % at 2.09 µM; 5,600 tested, 21% active; AID 651740, 2012;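 active means mean inhibition above about 95%, with at least 55% of replicates also reaching it, limit read from the data; inconclusive means meets just one of the two conditions; inactive means meets neither condition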;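 further: plate controls were neutral control median for no effect and positive control median for full effect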
3T3 cytotox: cytotoxicity in mouse NIH/3T3 fibroblasts, confirmation, cytotoxicity control for T. cruzi proliferation inhibitor project, cell-based, cherry-pick, single point; NIH/3T3 viability, CellTiter-Glo ATP luminescence, 90 h; shares compounds with T cruzi growth-1; cytotoxicity (signal decrease), % at 8.35 µM; 5,600 tested, 14% active;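 active means mean signal decrease across replicates above about 35% based on untreated-well scatter, with enough replicates individually passing, limit read from the data; inconclusive means no rule stated though some were filed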;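 further: 0% = median of neutral control wells and 100% = median of positive control wells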
NIH3T3 tox 2: NIH/3T3 fibroblast cytotoxicity, confirmation, cytotoxicity control, cell-based, cherry-pick, single point, set 2 | shares compounds with T cruzi growth-1 | NIH/3T3 viability, CellTiter-Glo ATP luminescence, 90 h | inhibition, % at 24.9 µM | 5,600 tested, 56% active;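 active means mean loss of cell viability signal at or above a set limit, and enough replicates individually reaching it; inconclusive means meets only the mean limit or only the replicate share; inactive means meets neither condition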;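 further: 0% = median of neutral control wells and 100% = median of positive control wells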
The depositor's hits bear a star; ? = inconclusive; / = no result shown; ! = repeats disagree. The list is not random: actives were taken first. Their share in the collection is about 6.7%.

SMILES | C diff HTS | T cruzi growth-1 | Pf Dd2 inh | T cruzi growth-2 | T cruzi growth-3 | 3T3 cytotox | NIH3T3 tox 2
C[C@@H]1CN([C@H](C)CO)C(=O)c2cc(C#Cc3cccc(F)c3)cnc2O[C@H]1CN(C)C(=O)C1CCC1 | 6 | 22 | -49 | / | / | / | /
CCc1cnc(N2[C@@H](C#N)[C@H](c3ccc(C#CC(C)C)cc3)[C@@H]2CO)s1 | -31 | 107* | -24 | 112* | 52 | -5 | -2
CC(C)CC#Cc1cnc2c(c1)C(=O)N([C@H](C)CO)C[C@@H](C)[C@@H](CN(C)Cc1cccc(F)c1)O2 | 0 | ? | -42 | 104* | 50 | 18 | 61*
O=C(C[C@@H]1C[C@H]2c3cc(NC(=O)Cc4ccncc4)ccc3O[C@H]2[C@@H](CO)O1)NCc1cccnc1 | 1 | 7 | 8 | / | / | / | /
CO[C@@H]1CN(C)C(=O)c2ccc(NC(=O)c3ccccc3)cc2OC[C@@H](C)N(C(=O)C2CC2)C[C@@H]1C | -3 | -63 | -43 | / | / | / | /
C[C@H](CO)N1C[C@H](C)[C@@H](CN(C)S(=O)(=O)c2ccc(F)cc2)Oc2cc(C3=CCCCC3)ccc2S1(=O)=O | 13 | 114* | -69 | 102* | 99* | 38* | 64*
Cc1ccccc1S(=O)(=O)N1CC[C@@H]2[C@@H](CO)Nc3ccc(-c4cccc(F)c4)cc3[C@@H]21 | 0 | 98* | 14 | 104* | 112* | 59* | 106*
Cc1ccc(S(=O)(=O)N2CC[C@H]3[C@@H](CO)N(C)c4ccc(-c5ccccc5F)cc4[C@H]32)cc1 | 46 | 92 | 17 | / | / | / | /
O=S(=O)(c1ccc(F)cc1)N1CCCCN2[C@@H](CO)[C@@H](c3ccc(C#CC4CC4)cc3)[C@@H]2C1 | 46 | 86 | -70 | / | / | / | /
COc1ccc(C#Cc2ccc([C@H]3[C@H]4CN(C(=O)Nc5ccc(F)cc5)CCCCN4[C@H]3CO)cc2)cc1 | 26 | 79 | -9 | / | / | / | /
Cc1ccc(-c2ccc([C@H]3[C@@H](CO)N4C(=O)CN(C(=O)c5ccncc5)C[C@@H]34)cc2)cc1 | 13 | / | -3 | / | / | / | /
CCNC(=O)C[C@@H]1CC[C@H]2[C@@H](COc3ccc(NC(=O)Cc4ccccc4)cc3C(=O)N2C)O1 | 0 | 105* | 0 | 104* | 4 | 15 | 23
CO[C@H]1CN(C)C(=O)c2cc(NC(C)=O)ccc2OC[C@H](C)N(Cc2nccs2)C[C@H]1C | -1 | 16 | 10 | / | / | / | /
C[C@@H]1CCCCO[C@H](CN(C)C(=O)c2ccccc2)[C@H](C)CN([C@@H](C)CO)C(=O)c2cc(NC(=O)CCCCCC(=O)Nc3ccccc3N)ccc2O1 | -1 | 99* | -47 | 107* | 103* | 5 | 2
Cc1cccc(-c2ccc([C@H]3[C@@H](CO)N4CCCCN(C(=O)c5ccc6c(c5)OCO6)C[C@H]34)cc2)c1 | 0 | 120* | -34 | 98* | 105* | 44* | 107*
COc1ccc(NC(=O)N2[C@@H]3CNC[C@H]2C3c2ccc(-c3ccccc3C)cc2)cc1 (stereo partly drawn) | 39 | / | 4 | / | / | / | /
O=C(Nc1ccccc1F)N1C[C@@H]2[C@H](c3ccccc31)[C@H](CO)N2C(=O)C1CC1 | -1 | -16 | 1 | / | / | / | /
COc1ccc2c3c(n(C)c2c1)[C@H](CO)N(Cc1nccs1)CC31CCN(C(C)=O)CC1 | 9 | / | -2 | / | / | / | /
COc1ccccc1C#Cc1ccc2c(c1)O[C@@H](CN(C)Cc1cccnc1)[C@H](C)CN([C@H](C)CO)S2(=O)=O | 6 | / | -47 | / | / | / | /
CC(=O)N(C)C[C@@H]1Oc2cc(C#CCC3CCCC3)ccc2S(=O)(=O)N([C@H](C)CO)C[C@H]1C | -6 | 35 | -37 | / | / | / | /
O=C(C[C@@H]1CC[C@@H]2[C@H](COC[C@H](O)CN2Cc2ccccc2)O1)N1CCOCC1 | 3 | -15 | 11 | / | / | / | /
COc1ccc(NC(=O)Nc2ccc3c(c2)CC(=O)N([C@H](C)CO)C[C@H](C)[C@@H](CN(C)S(=O)(=O)c2ccc(C)cc2)O3)cc1 | -3 | / | -34 | / | / | / | /
COc1ccccc1C(=O)Nc1ccc2c(c1)OC[C@H](C)N(CC1CC1)C[C@H](C)[C@H](OC)CN(C)C2=O | / | -36 | / | / | / | / | /
O=C(NC1CCCC1)N1CC(=O)N2[C@@H](CO)[C@H](c3ccc(-c4cccc(F)c4)cc3)[C@@H]2C1 | -10 | / | -30 | / | / | / | /
C[C@H]1CN([C@@H](C)CO)C(=O)c2cccc(NC(=O)Nc3ccccc3)c2O[C@@H]1CN(C)Cc1ccc(C(F)(F)F)cc1 | 11 | 73 | -32 | / | / | / | /
SMILES | C diff HTS | T cruzi growth-1 | Pf Dd2 inh | T cruzi growth-2 | T cruzi growth-3 | 3T3 cytotox | NIH3T3 tox 2
N#C[C@H]1[C@H](c2ccc(C3=CCCC3)cc2)[C@H](CO)N1C(=O)C1CC1 | -2 | 102* | -13 | 96* | 50 | 8 | 15
C[C@@H]1CN([C@@H](C)CO)C(=O)c2cc(N(C)C)ccc2O[C@@H]1CN(C)Cc1ccc(C(=O)Nc2ccccc2N)cc1 | 1 | 104* | -67 | -9 | -8 | 5 | -11
CNC[C@@H]1Oc2ccc(NC(=O)Nc3cccc4ccccc34)cc2C(=O)N([C@H](C)CO)C[C@H]1C | 2 | / | 22 | / | / | / | /
C[C@@H]1CN([C@H](C)CO)S(=O)(=O)c2ccc(C#Cc3ccc(F)cc3)cc2O[C@@H]1CN(C)S(C)(=O)=O | 1 | ? | -3 | ? | 59 | 46* | 66*
C[C@@H]1CCCCO[C@H](CN(C)S(=O)(=O)c2ccc(F)cc2)[C@@H](C)CN([C@H](C)CO)C(=O)c2cc(NC(=O)Nc3cccc4ccccc34)ccc2O1 | -3 | 63 | -3 | / | / | / | /
C[C@H](CO)N1C[C@H](C)[C@@H](CN(C)S(=O)(=O)c2ccccc2)OCc2ccccc2-c2c(n(C)c3ccccc23)C1=O | / | 78 | -71 | / | / | / | /
C[C@@H]1CCCCO[C@H](CN(C)C(=O)Cc2ccccc2)[C@H](C)CN([C@H](C)CO)C(=O)c2cc(NC(=O)Nc3ccc(F)cc3)ccc2O1 | 3 | 103* | -85* | 107* | 108* | -21 | 2
O=C(Nc1cc(F)ccc1F)N1CC(=O)N2[C@H](CO)[C@H](c3ccc(C#CC4CCCC4)cc3)[C@@H]2C1 | 2 | / | -25 | / | / | / | /
CN1c2ccc(-c3cccc(F)c3)cc2[C@@H]2[C@@H](CCN2C(=O)C2CC2)[C@H]1CO | -10 | 100* | -23 | 102* | 101* | 22 | 91*
